The panel holds about 79,000 compounds, 15% with a hit somewhere; the sample as a whole holds those more often. Active and inactive are the calls of the source. Cut-off read from the data, not from the text of the source: active = growth inhibition above about 70%; inactive = the rest.
Assay: NCI Yeast Anticancer Drug Screen. Data for the mgt1 strain (AID 153)
Conditions: S. cerevisiae mgt1 mutant growth inhibition, hits give high values
Method: Growth inhibition of yeast strains with defined genetic alterations is measured as a screen for potential anti-cancer activity. Selected strains with alterations in DNA damage repair or cell cycle control were exposed to compounds and growth inhibition was measured relative to vehicle treated controls. The strain used in this assay is mgt1

Measured: growth inhibition

S=C1N(c2ccc(Cl)cc2)C2=C(N=Nc3ccccc3)C(=Nc3ccccc3S2)N1c1ccccn1
active: at 33.0 µM 99% | at 100.0 µM 99%
inactive: at 1.2 µM 13% | at 3.7 µM 15% | at 11.0 µM 66%

CC/C(=C(\c1ccccc1)c1ccc(OCC[N+](C)(C)C)cc1)c1ccccc1
active: at 11.0 µM 99% | at 33.0 µM 99% | at 100.0 µM 99%
inactive: at 1.2 µM -1% | at 3.7 µM 55%

Cc1cccc(/C=N/NC(=S)NC2CCCCC2)n1
inactive: at 1.2 µM -5% | at 3.7 µM -8% | at 11.0 µM 19% | at 33.0 µM 20% | at 100.0 µM 21%

CC1C(c2ccccc2)SC(=N)N1C (stereo not given)
inactive: at 1.2 µM -1% | at 3.7 µM 0% | at 11.0 µM 0% | at 33.0 µM -1% | at 100.0 µM -1%

CCOC(=O)CC1(C)/C(=N\Nc2ccc([N+](=O)[O-])cc2[N+](=O)[O-])CCC2C1CCC1(C)C(C(C)CCCC(C)C)CCC21 (stereo not given)
inactive: at 1.2 µM -1% | at 3.7 µM -3% | at 11.0 µM -2% | at 33.0 µM -1% | at 100.0 µM -5%

O=[N+]([O-])c1cc(Cl)ccc1S(=O)(=O)c1ccc(Cl)cc1[N+](=O)[O-]
active: at 33.0 µM 84% | at 100.0 µM 78%
inactive: at 1.2 µM -29% | at 3.7 µM -27% | at 11.0 µM 0%

O=C(NCCCCN1CC2CCCC2C1)C(C1CCCCC1)C1CCCCC1 (stereo not given)
inactive: at 1.2 µM 4% | at 3.7 µM 5% | at 11.0 µM 40%
active: at 33.0 µM 94% | at 100.0 µM 98%

C[C@H](CCC1=NC(C)(C)CO1)C1CCC2[C@@H]3C(O)C[C@@H]4CC(O)CC[C@]4(C)C3CC[C@@]21C (stereo not given in full)
active: at 33.0 µM 71% | at 100.0 µM 100%
inactive: at 1.2 µM -7% | at 3.7 µM -8% | at 11.0 µM -9%

Source: PubChem BioAssay (NCI)
